According to the supplement of paper PMC11172423:

Assays:
[1] = tested on: Falciformispora senegalensis CBS197.79; test: growth relative to untreated control; higher = less inhibition, active = 20 or less
Procedure, shortened: (§1)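 For each test, a hyphal fragment suspension of M. mycetomatis MM55 or F. senegalensis CBS197.79 was prepared in colourless RPMI 1640 with L-glutamine and MOPS at 68–72% transmission at 660 nm. Exposure to compound at 100 or 25 µM ran for 7 days at 37 °C in 96-well plates, followed by viability reading with MTS (2 h, 490 nm) or resazurin (600 nm). Growth corresponds to metabolic activity relative to the untreated growth control after correction of both with a blank of medium and dye.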

[2] = tested on: Madurella mycetomatis MM55; test: as above
Procedure, shortened: as §1

Measured: growth

CCn1cnc2c(N3CCCC(c4ccncc4)C3)ncnc21 (centres undefined)
inactive: [1]; 25 µM 99.7% | [1]; 100 µM 94.6% | [2]; 25 µM 84.4% | [2]; 100 µM 62.5%

CCSC1CCCCC1NCCn1c(=O)oc2cccnc21 (centres undefined)
inactive: [1]; 25 µM 91.3% | [1]; 100 µM 90.9% | [2]; 25 µM 37.9% | [2]; 100 µM 93.1%

CO[C@@H]1[C@H](N(C)C(=O)c2ccccc2)C[C@H]2O[C@]1(C)n1c3ccccc3c3c4c(c5c6ccccc6n2c5c31)C(=O)NC4
inactive: [1]; 25 µM 113% | [1]; 100 µM 89.5% | [2]; 25 µM 77.9% | [2]; 100 µM 87.3%

Cc1cc(C(=O)N2CCOc3c(cc(-c4csc5ccccc45)cc3OCCc3ccccn3)C2)n(C)n1
inactive: [1]; 25 µM 90.1% | [1]; 100 µM 91.1% | [2]; 100 µM 87.7%
active: [2]; 25 µM 5.62%

O=c1[nH]ccc2nc(N[C@@H]3CCNC3)nc(Nc3ccc4c(c3)S(=O)(=O)CC4)c12
inactive: [1]; 25 µM 90.7% | [1]; 100 µM 113% | [2]; 25 µM 62.9% | [2]; 100 µM 104%

C[C@@H](c1nc(-c2ccc(C#N)cc2)cs1)[C@](O)(Cn1cncn1)c1ccc(F)cc1F
active: [2]; 25 µM 3.04% | [2]; 100 µM 5.78%
inactive: [1]; 25 µM 49.9% | [1]; 100 µM 52.3%

Cc1ccc(-c2c3c(nc4sc(C(=O)Nc5ccc(F)cc5)c(N)c24)CCC3)cc1
inactive: [1]; 25 µM 81.3% | [1]; 100 µM 89.6% | [2]; 25 µM 110% | [2]; 100 µM 122%

CC1(O)CN(C(=O)c2cccc(NC(=O)c3ccc(Nc4ccccn4)cc3)c2)C1
inactive: [1]; 25 µM 106% | [1]; 100 µM 107% | [2]; 25 µM 55.8% | [2]; 100 µM 141%

Cc1ccccc1-c1noc(-c2ccccc2)n1
inactive: [1]; 25 µM 92.9% | [1]; 100 µM 86.5% | [2]; 25 µM 93.4% | [2]; 100 µM 60.5%

CN1[C@H]2CC[C@H]1CC(OC(c1ccccc1)c1ccccc1)C2 (some centres undefined)
inactive: [1]; 25 µM 103% | [1]; 100 µM 103% | [2]; 25 µM 82.4% | [2]; 100 µM 84.3%

CCN(CC)CCNc1nc(Nc2cccc(OC)c2)c2cnn(-c3ccccc3)c2n1
inactive: [1]; 25 µM 76.3%
active: [1]; 100 µM 17.5% | [2]; 25 µM 5.18% | [2]; 100 µM 4.88%

COc1cc2nccc(Oc3ccc(NC(=O)C4(C(=O)Nc5ccc(F)cc5)CC4)cc3)c2cc1OC
inactive: [1]; 25 µM 83.6% | [1]; 100 µM 98.4% | [2]; 25 µM 99.9% | [2]; 100 µM 79.9%

CC(C)Nc1cccnc1N1CCN(C(=O)c2cc3cc(NS(C)(=O)=O)ccc3[nH]2)CC1
inactive: [1]; 25 µM 101% | [1]; 100 µM 96.5% | [2]; 25 µM 104% | [2]; 100 µM 96.3%

FC(F)(F)c1ccc(CNc2ccc(Cc3c[nH]c4ncc(Cl)cc34)cn2)cn1
inactive: [1]; 25 µM 95.7% | [1]; 100 µM 106% | [2]; 25 µM 93.1% | [2]; 100 µM 95.5%

CCOC(=O)N1CCC(=C2c3ccc(Cl)cc3CCc3cccnc32)CC1
inactive: [1]; 25 µM 106% | [1]; 100 µM 104% | [2]; 25 µM 54.3%
active: [2]; 100 µM 6.05%

NC(=O)c1cccc(CN2Cc3ccccc3OC3(CCN(Cc4c[nH]c5cnccc45)CC3)C2)c1
inactive: [1]; 25 µM 85% | [1]; 100 µM 96.6% | [2]; 25 µM 54.2% | [2]; 100 µM 71.2%

CN1CCC(N2CCC(NC(=O)c3cc4c(F)cccc4s3)CC2)CC1
active: [1]; 100 µM 15.5%
inactive: [1]; 25 µM 91.4% | [2]; 25 µM 131% | [2]; 100 µM 46.6%

CC[C@H](C)[C@H]1O[C@]2(CC[C@@H]1C)C[C@@H]1C[C@@H](C/C=C(\C)[C@@H](O[C@H]3C[C@H](OC)[C@@H](O[C@H]4C[C@H](OC)[C@@H](O)[C@H](C)O4)[C@H](C)O3)[C@@H](C)/C=C/C=C3\CO[C@@H]4[C@H](O)C(C)=C[C@@H](C(=O)O1)[C@]34O)O2
inactive: [1]; 25 µM 93.9% | [1]; 100 µM 106% | [2]; 25 µM 73.2% | [2]; 100 µM 83.5%

CN(C)C1CC(NC(=O)c2ccc(Nc3nccc(-c4ccc(Cl)c(C(F)(F)F)c4)n3)cc2)C1 (centres undefined)
active: [2]; 25 µM 7.71% | [2]; 100 µM 6.2%
inactive: [1]; 25 µM 96.6% | [1]; 100 µM 102%

CC[C@@H]([C@H](C)O)n1ncn(-c2ccc(N3CCN(c4ccc(OC[C@@H]5CO[C@@](Cn6cncn6)(c6ccc(F)cc6F)C5)cc4)CC3)cc2)c1=O
inactive: [1]; 25 µM 25.2% | [1]; 100 µM 24.1%
active: [2]; 25 µM 6.56% | [2]; 100 µM 9.91%

O=C(c1ccc(Nc2nccc(-c3ccc(C(F)(F)F)c(Cl)c3)n2)cc1)N1CC(O)C1
inactive: [1]; 25 µM 97.7% | [1]; 100 µM 106% | [2]; 25 µM 103% | [2]; 100 µM 131%
